Assay outcomes: PubChem BioAssay, ICCB-Longwood Screening Facility, Harvard Medical School
Shown is part of a subset that was picked to be rich in hits.
Anaer choline gr: growth inhibitors of anaerobic choline-fed gram-negatives, minimal medium, absorbance. calls only. 0.2% of 55,000 active. Gram-negative bacterium anaerobic choline minimal medium; active compounds read low; call rule not given here
* hit, by the source's call; ! = a repeat was not active.

How did Cc1nc2nc3c(c(Nc4ccc(F)c(Cl)c4)n2n1)CCCC3 do in these assays?
Anaer choline gr: inactive

How did C=CCN(Cc1nc(-c2cccc(C)c2)no1)C(=O)Nc1cccc(C)c1 do in these assays?
Anaer choline gr: inactive

How did O=S(=O)(c1cc(-c2noc(C3CCC3)n2)cs1)N1CCc2ccccc2C1 do in these assays?
Anaer choline gr: inactive

Results for Cc1noc2ncnc(N3CCCC(C(=O)O)C3)c12 (configuration not stated) ?
Anaer choline gr: inactive

How did Cc1noc2ncn(Cc3ccccc3)c(=O)c12 do in these assays?
Anaer choline gr: inactive

How did O=C(Nc1ccc2c(c1)OCO2)c1ccc(=O)n(Cc2cccc(Cl)c2)c1 do in these assays?
Anaer choline gr: inactive

What do the screens show for `COC1C=CO[C@@]2(C)Oc3c(C)c(O)c4c(O)c(c5c(c4c3C2=O)NC2(CCN(CC(C)C)CC2)N=5)=NC(=O)C(C)=CC=CC(C)C(O)C(C)C(O)C(C)C(OC(C)=O)C1C` (some centres not stated)?
Anaer choline gr: inactive

Results for O=C1CCc2cc(S(=O)(=O)NCc3ccc(Cl)cc3)cc3c2N1CCC3 ?
Anaer choline gr: inactive

What do the screens show for `NC(=O)c1nc(Nc2ccccc2)sc1NC(=O)c1cc2cc(Cl)ccc2[nH]1`?
Anaer choline gr: inactive

Results for CCN1CCCC1CNC(=O)c1c(O)c(Cl)cc(Cl)c1OC (configuration not stated) ?
Anaer choline gr: inactive

Results for COc1ccc(C2=NC3(CCN(C)CC3)NC(c3cc(Br)ccc3O)C2)cc1 (configuration not stated) ?
Anaer choline gr: inactive

Results for CC[N+](CC)(CC)CCOc1ccc(/C=C/c2ccccc2)cc1 ?
Anaer choline gr: active!

What do the screens show for `Cc1cccc(N2CCN(c3ccc(NC(=O)c4ccccc4Cl)c(C(=O)O)c3)CC2)c1C`?
Anaer choline gr: inactive

What do the screens show for `O=C(NC1CCCCC1)N1CCN(c2cc(-c3ccc(F)cc3)ncn2)CC1`?
Anaer choline gr: inactive

What do the screens show for `CCOC(=O)c1c(C)oc2cc(Br)c(O)cc12`?
Anaer choline gr: inactive

How did CCCCCCCCCCC/C=C\C/C=C\CCCC(=O)O do in these assays?
Anaer choline gr: active

How did CCCCC/C=C\CC1OC1C/C=C\C/C=C\CCCC(=O)O (configuration not stated) do in these assays?
Anaer choline gr: inactive

Results for CCOc1ccccc1NC(=O)C1CCCN(S(=O)(=O)Cc2ccccc2C)C1 (configuration not stated) ?
Anaer choline gr: inactive

What do the screens show for `Cc1noc2ncnc(NC(C)C)c12`?
Anaer choline gr: inactive

Results for COc1ccc(NC(=O)Nc2c(-c3cccnc3)[nH]c3ccccc23)cc1 ?
Anaer choline gr: inactive

Results for CCc1nc(-c2csc(S(=O)(=O)N3CCC(C(=O)NC4CC4)CC3)c2)no1 ?
Anaer choline gr: inactive

Results for CCCCC/C=C\C/C=C\CCCCCCCC(=O)O ?
Anaer choline gr: inactive

What do the screens show for `COc1ccccc1-c1cc(C(F)(F)F)n2ncc(C(=O)OCCN(C)c3nsnc3Cl)c2n1`?
Anaer choline gr: inactive

How did Nc1nc(Cl)nc2c1ncn2[C@H]1C[C@H](O)[C@@H](CO)O1 do in these assays?
Anaer choline gr: inactive

Results for O=C(CSc1nnc(-c2ccncc2)o1)Nc1ccc2c(c1)OCO2 ?
Anaer choline gr: active

Results for COC1C=CO[C@@]2(C)Oc3c(C)c(O)c4c(O)c(c5c(nc6cc(C)ccn65)c4c3C2=O)NC(=O)C(C)=CC=CC(C)C(O)C(C)C(O)C(C)C(OC(C)=O)C1C (some centres not stated) ?
Anaer choline gr: inactive

What do the screens show for `Cc1cccc(-c2noc(-c3nn(-c4cccc(F)c4)ccc3=O)n2)c1`?
Anaer choline gr: inactive

How did CN1CCN(CCNC(=O)c2cc3n(n2)CCCC3)CC1 do in these assays?
Anaer choline gr: inactive

What do the screens show for `CO[C@H]1/C=C/O[C@@]2(C)Oc3c(C)c(O)c4c(O)c(c(/C=N/N5CCN(C)CC5)c(O)c4c3C2=O)NC(=O)/C(C)=C\C=C\[C@H](C)[C@H](O)[C@@H](C)[C@@H](O)[C@@H](C)[C@H](OC(C)=O)[C@@H]1C`?
Anaer choline gr: active!

Results for Cc1sc(-c2cc(C(F)(F)F)on2)cc1S(=O)(=O)Nc1ccccc1 ?
Anaer choline gr: inactive

Results for O=C(CSc1nc2ncccc2[nH]1)Nc1ccccc1F ?
Anaer choline gr: inactive

What do the screens show for `Cc1sc2cc(C(=O)N3CCC4(CC3)OCCO4)[nH]c2c1CN1CCCCC1`?
Anaer choline gr: inactive

Results for CC(C)=CCC/C(C)=C/CC/C(C)=C/CSCC(=O)O ?
Anaer choline gr: active

How did Cc1noc(Cn2c(=O)c3ccccc3n(CC(=O)NCc3ccccc3)c2=O)n1 do in these assays?
Anaer choline gr: inactive

What do the screens show for `COC(=O)[C@@H](N)CSC/C=C(\C)CC/C=C(\C)CCC=C(C)C`?
Anaer choline gr: inactive

How did O=C(Nc1ccc(Cn2cnc(-c3nc(-c4cccc(F)c4)no3)c2)cc1)c1ccc2c(c1)OCO2 do in these assays?
Anaer choline gr: inactive

How did Cc1[nH]c(C)c(S(=O)(=O)N2CCC(C(=O)N3CCN(C4CCCCC4)CC3)CC2)c1C(=O)N1CCCCC1 do in these assays?
Anaer choline gr: inactive

What do the screens show for `CCn1c(=O)c(-c2noc(C(=O)N3CCOCC3)n2)nn(-c2ccccc2)c1=O`?
Anaer choline gr: inactive

What do the screens show for `CCN(CC)CCOc1ccc(Cc2ccccc2)cc1`?
Anaer choline gr: inactive
